Experimental data reported in PubChem BioAssay AID2540 (Sanford-Burnham Center for Chemical Genomics, 2010).
In all, about 330,000 compounds went through this assay and about 4,100 (1.2%) were called active. Shown is part of a subset that was picked to be rich in actives. Values without a mark were called inactive. Rule as the data show it: active = inhibition above about 50%; inactive = the rest.

These compounds were tested against Sentrin-specific protease 8 (Homo sapiens) (UniProt Q96LD8) (assay: blockers of human SENP8 peptidase activity – biochemical, luminescence, primary screen (AID 2540)). Details: purified SENP8, Z-RLRGG-aminoluciferin cleavage, at 10 µM, active compounds read high.
Sequence of Sentrin-specific protease 8 (Homo sapiens) (Q96LD8 whole entry, looked up): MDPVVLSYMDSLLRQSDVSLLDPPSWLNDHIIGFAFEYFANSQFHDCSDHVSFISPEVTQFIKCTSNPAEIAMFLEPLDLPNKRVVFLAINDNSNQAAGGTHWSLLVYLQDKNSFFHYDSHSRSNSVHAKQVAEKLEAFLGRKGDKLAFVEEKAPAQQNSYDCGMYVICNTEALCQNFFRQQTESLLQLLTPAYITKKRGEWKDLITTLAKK

SMILES | inhibition
O=C(Cc1ccccc1)Nc1cccc(NC(=O)c2ccccc2)c1 | -8.4%
O=C(O)c1ccc(N=NN2CCOCC2)cc1 | 1.65%
O=C(CCc1ccccc1)Nc1ccc(NC(=O)C2CC2)nc1 | -0.592%
CCCNC(=O)COc1coc(CN2CCN(Cc3ccccc3)CC2)cc1=O | -2.92%
N#Cc1c(N2CCCCC2)nc(N)c2c(N)nc(SCC(=O)O)cc12 | 70.8% (active)
c1csc(-c2nc(-c3ccncc3)no2)c1 | 57.3% (active)
CC(Sc1nnc(-c2cccs2)n1C1CC1)C(=O)NCC1CCCO1 (stereo unspecified) | -0.203%
N#CC1=C(N)C(C#N)(C#N)[C@H](c2ccsc2)[C@H]2COCC=C12 | -3.51%
O=C(Nc1nc2ccccc2s1)c1ccc2c(c1)OCO2 | 94.1% (active)
Oc1c(C=Nc2cccc3nsnc23)ccc2ccccc12 | 75.8% (active)
CCOC(=O)c1sc(N(Cc2ccccc2)C(=O)CN2C(=O)CN(C)C2=O)nc1C | 5.69%
CCCC(=O)Nc1cccc(NC(=S)NC(=O)C(C)Oc2ccc(Cl)cc2Cl)c1 (stereo unspecified) | -4.44%
Cn1nnnc1-c1cc(Cl)cc(Cl)c1 | 3.44%
COc1ccc(CN2CCN(C(=O)c3cc(C4CC4)nn3-c3ccccc3)CC2)cc1F | -8.29%
COc1cccc(/C=N\Nc2nncc(-c3ccccc3)n2)c1 | -14.9%
O=C(Nc1ccc2oc(-c3ccc4ccccc4c3)nc2c1)c1cccs1 | 5.01%
c1ccc(CCc2nc(-c3ccncc3)no2)cc1 | -9.99%
COc1cccc(C(=O)Nc2nnc(S(=O)(=O)N(C)c3ccccc3)s2)c1 | -5.38%
CC(C)CCN1CCN(C/C=C/c2ccco2)CC1CCO (stereo unspecified) | 4.76%
COc1cc(/C=N/NC(=O)CCc2n[nH]c(=O)[nH]c2=O)ccc1O | 1.52%
N/C(=N\OC(=O)c1ccc([N+](=O)[O-])cc1)c1ccccn1 | 89.6% (active)
COc1ccc(-c2csc(Nc3ccccn3)n2)cc1 | 85.4% (active)
CCC(C)c1ccc(NC(=S)N2CCCC2)cc1 (stereo unspecified) | -3.49%
Cc1ccnc(N2C(=O)c3ccc([N+](=O)[O-])cc3C2=O)c1 | 6.9%
COc1ccccc1-n1c(-c2cc(-c3ccco3)[nH]n2)n[nH]c1=S | 3.44%
CC(C)(C)SCCNC(=O)c1cccc([N+](=O)[O-])c1 | -0.846%

SMILES | inhibition
Cc1ccsc1C(=O)N/N=C/c1ccc([N+](=O)[O-])cc1 | 73.3% (active)
Cc1cc(C(F)(F)F)nn1CC(=O)N1CCCC1 | -6.86%
O=C(Nc1ccccc1)Nc1ccccc1C(=O)NCc1ccco1 | 65.9% (active)
N#Cc1c(N)sc2c1CCN(C(=O)OCc1ccccc1)C2 | 2.15%
COc1cc(NC(=O)c2ccc3c(c2)OCO3)ccc1NC(=O)c1cccs1 | -17.4%
COc1ccc(NC(=O)Nc2cccc3cccnc23)cc1 | 81% (active)
Cc1cc(=O)[nH]c(N/N=C/c2ccc3c(c2)OCCO3)n1 | -1.24%
COc1ccc(C2=NN(c3nc4ccccc4s3)C(=O)C2)cc1 | 10.1%
CC(C)(C)c1cc(C(=O)N/N=C/c2ccc([N+](=O)[O-])s2)n[nH]1 | 20.8%
Cc1ccc(N2CC(C(=O)Nc3cc(Cl)ccc3-n3cncn3)CC2=O)cc1 (stereo unspecified) | 10.6%
COc1ccc(C(=O)/C=C/Nc2ccccn2)cc1 | 95.5% (active)
Cc1ccc(NC(=O)CC2C(=O)N(Cc3ccccc3)C(=S)N2NC(=O)c2cccc(F)c2)c(C)c1 (stereo unspecified) | -4.05%
COC(=O)c1cccc(N(CC(=O)NCC2CCCO2)C(=O)CCC(=O)Nc2cc(C)on2)c1 (stereo unspecified) | -7.21%
COc1ccc(C(=O)OCC(=O)c2ccc(Cl)s2)c(OC)c1OC | -5.24%
CSc1cccc(NC(=O)CSc2ccccc2)c1 | -14.5%
O=C(Cc1ccccc1)NNS(=O)(=O)c1ccc([N+](=O)[O-])cc1 | -1.17%
O=C1c2ccccc2C(=O)N1Cc1cc(-c2ccccc2Cl)no1 | 2.3%
COC(=O)C1=C(C(=O)OC)C2(OC1c1ccc(Br)cc1)C(=O)c1ccccc1C2=O (stereo unspecified) | -0.809%
COc1ccc(NC(=O)C2COc3ccccc3O2)cc1 (stereo unspecified) | -15.1%
O=C1CCC(C(=O)N2CCN(c3ccccc3Cl)CC2)CN1CC1CCCCC1 (stereo unspecified) | -2.96%
C(=N\Nc1ccc2ccccc2n1)/c1ccc2c(c1)OCO2 | 93.1% (active)
O=C(NC(=S)N1CCCCC1c1cccnc1)c1ccccc1 (stereo unspecified) | -8.93%
C#Cc1ccc([C@@H]2C=C(C(=O)O)O[C@H](OCCCCO)C2)cc1 | -9.34%
Nc1nc(NCC(=O)O)nc(N2CCCCCC2)c1[N+](=O)[O-] | -1.61%
Cc1nc(C(=O)N2CCCC(C(=O)c3ccc(Cl)cc3)C2)cs1 (stereo unspecified) | -2.8%
